Data taken from PubChem BioAssay.
The source made the active and inactive calls. Unless noted, no stated cut-off is given here; in the data, active means inhibition above about 80%; inactive means the rest.

What was measured:
[1] = growth inhibition, single agent or in combination, cell-based, chromothripsis tumors, cisplatin or BGB combos (AID 1671449); conditions: LFS_MB_P medulloblastoma cells;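 further: cells exposed for 96 hours; 0% = vehicle DMSO and 100% = killing by high DMSO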
[2] = growth inhibition, single agent and combos, cell-based, chromothripsis tumors, cisplatin or BGB combos (AID 1671450); conditions: HDN33 neuroblastoma cells, stronger effect = higher value;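 further: cells exposed to compound for four days; 0% = vehicle DMSO and 100% = cell killing by high DMSO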
[3] = growth inhibition, single agents and combos, ICB984, cell-based, cisplatin or BGB combos, synergistic combos for chromothripsis tumors (AID 1671451; call rule not given here;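 further: cells exposed for 96 hours before readout; 0% = vehicle DMSO and 100% = killing by high DMSO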); conditions: ICB984 medulloblastoma cells, drug combinations, stronger effect = higher value
[4] = growth inhibition, single agents and combos, LFS_MB_1R, cell-based, cisplatin or BGB combos, synergistic combos for chromothripsis tumors (AID 1671452); conditions: LFS_MB_1R medulloblastoma cells, stronger effect = higher value;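 further: cells exposed for 96 hours before readout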
[5] = growth inhibition, single agents and combos, HTB85, cell-based, BGB or cisplatin IC20 combos, synergistic combos for chromothripsis tumors (AID 1671453); conditions: HTB85 osteosarcoma cells, drug combinations, stronger effect = higher value;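 further: cells exposed for 96 hours before readout; 0% = vehicle DMSO and 100% = high DMSO killing control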
[6] = growth inhibition, single agents and combos, CRL2098, cell-based, BGB or cisplatin IC20 combos, synergistic combos for chromothripsis tumors (AID 1671454); conditions: CRL2098 osteosarcoma cells, drug combinations, stronger effect = higher value;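 further: cells exposed for 96 h before readout; 0% = vehicle DMSO and 100% = killing by high DMSO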
[7] = growth inhibition, single agents and combos, HD-MB03, cell-based, BGB or cisplatin IC20 combos, synergistic combos for chromothripsis tumors (AID 1671455; in the data active means inhibition above about 83%;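 further: 0% = vehicle DMSO and 100% = high DMSO as cytotoxic control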); conditions: HD-MB03 medulloblastoma cells, stronger effect = higher value
[8] = growth inhibition, single agents and combos, UWB1.289, cell-based, BGB or cisplatin combos, synergistic combos for chromothripsis tumors (AID 1671456); conditions: UWB1.289 ovarian carcinoma cells, stronger effect = higher value;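 further: cells exposed to compound for four days; 0% = vehicle DMSO and 100% = killing by high DMSO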
[9] = growth inhibition, single agents and combos, LFS_MB_2R, cell-based, cisplatin combos, synergistic combos for chromothripsis tumors (AID 1671457); conditions: LFS_MB_2R medulloblastoma cells, stronger effect = higher value;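 further: cells exposed to compound for four days before readout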
[10] = growth inhibition, MDA-MB-436, cell-based, BGB or cisplatin combos, synergistic combos for chromothripsis tumors (AID 1671458; call rule not given here;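 further: cells exposed for 96 hours; 0% = vehicle DMSO and 100% = killing by high DMSO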); conditions: MDA-MB-436 breast carcinoma growth inhibition, drug combinations, stronger effect = higher value
[11] = UWB1.289_BRCA1 ovarian cancer growth, cell-based, BGB or cisplatin combinations (AID 1671459); conditions: UWB1.289 BRCA1 ovarian carcinoma, drug combinations, stronger effect = higher value
[12] = drug combination toxicity in non-malignant astrocytes – cell-based, BGB or cisplatin IC20 combos, cytotoxicity control for chromothriptic childhood tumor combination screen (AID 1671460); conditions: Human astrocytes, viability inhibition, drug combinations, at 0.5 µM, stronger effect = higher value;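 further: cells exposed to compounds for 96 hours before viability readout; 0% = vehicle and 100% = killing control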
[13] = BT084 cell growth, single and combined drugs, ICGC_MB145, cisplatin and BGB IC40 combos (AID 1671461); conditions: BT084 medulloblastoma cells, drug combinations, stronger effect = higher value;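 further: cells exposed to drugs for 96 hours; 0% = vehicle DMSO and 100% = high DMSO full killing control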
[14] = RCMB18 cell growth, single agent and combined, cisplatin and BGB IC40 combos (AID 1671462); conditions: RCMB18 medulloblastoma cells, stronger effect = higher value;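 further: cells exposed to compound for four days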
[15] = CRL1545 cell growth, single agent and combined, cisplatin and BGB IC20 combos (AID 1671464); conditions: CRL1545 osteosarcoma cells, stronger effect = higher value;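 further: cells exposed to compound for 96 hours before readout; 0% = vehicle DMSO and 100% = high DMSO killing control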
[16] = measured here: combination with BGB IC40, at 0.05 µM
[17] = measured here: with BGB IC20 combination, at 0.5 µM
[18] = measured here: with cisplatin IC20 combination, at 0.5 µM
[19] = measured here: combination with cisplatin, at 0.5 µM
[20] = measured here: combination with cisplatin, at 5 µM

## CO[C@H]1/C=C/O[C@@]2(C)Oc3c(C)c(O)c4c(O)c(c(C=NN5CCN(C)CC5)c(O)c4c3C2=O)NC(=O)/C(C)=C\C=C\[C@H](C)[C@H](O)[C@@H](C)[C@@H](O)[C@@H](C)[C@H](OC(C)=O)[C@@H]1C
[1]; at 0.5 µM, stronger effect = higher value
  inhibition: -11% (inactive)
[1]; measured here: combination with BGB IC20, at 0.005 µM
  inhibition: -12.4%
[1]; measured here: combination with BGB IC40, at 0.005 µM
  inhibition: -11.3%
[1]; [16]
  inhibition: 7.63%
[1]; measured here: combination with cisplatin, at 0.5 µM, stronger effect = higher value
  inhibition: -13.1%
[1]; measured here: combination with cisplatin, at 5 µM, stronger effect = higher value
  inhibition: 25%
[2]; BGB combo, at 5 µM
  inhibition: 2%
[2]; at 0.5 µM
  inhibition: 2.94% (inactive)
[2]; cisplatin combo, at 5 µM
  inhibition: -6.32%
[2]; [17]
  inhibition: 7.7%
[2]; [18]
  inhibition: 10.2%
[2]; single agent, at 5 µM
  inhibition: 0.074%
[3]; BGB IC20 combo, at 0.005 µM
  inhibition: 6.74%
[3]; BGB IC40 combo, at 0.005 µM
  inhibition: -7.18%
[3]; BGB IC40 combo, at 0.05 µM
  inhibition: 33.5%
[3]; at 0.5 µM
  inhibition: -10.8% (inactive)
[3]; cisplatin combo, at 0.05 µM
  inhibition: 33.5%
[3]; cisplatin combo, at 0.5 µM
  inhibition: -9.79%
[3]; cisplatin combo, at 5 µM
  inhibition: -23.1%
[3]; measured here: 5 uM single agent, at 5 µM
  inhibition: -0.291%
[4]; at 0.5 µM
  inhibition: -13.7% (inactive)
[4]; [16]
  inhibition: -25.4%
[4]; [19]
  inhibition: 34.7%
[4]; [20]
  inhibition: 6.61%
[5]; at 0.5 µM
  inhibition: -9.22% (inactive)
[5]; measured here: with BGB IC20, at 0.5 µM
  inhibition: -34.1%
[5]; measured here: with BGB IC20, at 5 µM
  inhibition: 19.8%
[5]; measured here: with cisplatin IC20, at 0.5 µM
  inhibition: -3.74%
[5]; measured here: with cisplatin IC20, at 5 µM
  inhibition: 32.8%
[5]; single agent, at 5 µM
  inhibition: 32.5%
[6]; at 0.5 µM
  inhibition: -28.2% (inactive)
[6]; measured here: combination with BGB at IC20, at 0.5 µM
  inhibition: -20.5%
[6]; measured here: combination with cisplatin at IC20, at 0.5 µM
  inhibition: -57.4%
[7]; at 0.5 µM
  inhibition: -2.23% (inactive)
[7]; measured here: combo with BGB at IC20, at 0.5 µM
  inhibition: -1.06%
[7]; measured here: combo with cisplatin at IC20, at 0.5 µM
  inhibition: -3.79%
[8]; at 0.5 µM
  inhibition: 6.08% (inactive)
[8]; measured here: inhibition with BGB combination, at 0.05 µM
  inhibition: 0.522%
[8]; measured here: inhibition with cisplatin combination, at 0.05 µM
  inhibition: -2.06%
[9]; at 0.5 µM
  inhibition: -16.1% (inactive)
[9]; [19]
  inhibition: -10.3%
[9]; [20]
  inhibition: 19.4%
[10]; at 0.5 µM
  inhibition: -11.2% (inactive)
[10]; measured here: BGB combination, at 0.5 µM
  inhibition: -8.37%
[10]; measured here: BGB combination, at 5 µM
  inhibition: 1.85%
[10]; measured here: cisplatin combination, at 0.5 µM
  inhibition: -22.5%
[10]; measured here: cisplatin combination, at 5 µM
  inhibition: 4.56%
[11]; BGB combination, concentration series, at 5 µM
  inhibition: 33.9%
[11]; at 0.5 µM
  inhibition: 4.15% (inactive)
[11]; cisplatin combination, concentration series, at 5 µM
  inhibition: 22%
[12]
  inhibition: -6.54% (inactive)
[12]; measured here: combo with BGB IC20
  inhibition: -11%
[12]; measured here: combo with cisplatin IC20
  inhibition: -7.29%
[13]; at 0.5 µM
  inhibition: -5.85% (inactive)
[13]; cisplatin combination, at 0.5 µM
  inhibition: -3.4%
[13]; cisplatin combination, at 5 µM
  inhibition: -36.2%
[13]; measured here: BGB IC40 combination 0.05 uM, at 0.05 µM
  inhibition: -6.21%
[13]; single agent, at 5 µM
  inhibition: -1.11%
[14]; at 0.5 µM
  inhibition: -18.2% (inactive)
[14]; cisplatin combo, at 5 µM
  inhibition: 4.58%
[14]; measured here: BGB IC40 combination, at 0.05 µM
  inhibition: -7.26%
[14]; [19]
  inhibition: -16%
[14]; single agent, at 5 µM
  inhibition: -21.9%
[15]; at 0.5 µM
  inhibition: -32.1% (inactive)
[15]; [17]
  inhibition: -8.55%
[15]; [18]
  inhibition: -44%
[15]; single agent, at 0.05 µM
  inhibition: 6.37%
[15]; single agent, at 5 µM
  inhibition: 27.5%
